Measurements: paper PMC7862700, “An all-to-all approach to the identification of sequence-specific readers for epigenetic DNA modifications on cytosine”

Columns and labels:
Assay in all cases: DAPPL (digital affinity profiling via proximity ligation, sequencing); 10 mM Tris-HCl pH 7.5, 50 mM NaCl, 1 mM DTT, 4% glycerol, room temperature, 30 min; GST-TFs on glutathione beads, 16-mer random dsDNA library, 0.1% formaldehyde crosslink after washing; high values mean tight binding
FLI1 = biological target: T1, FLI1 (Homo sapiens, UniProt Q01543 1-452); details: protein: recombinant; tags: N-terminal GST; dsDNA, one strand shown
T1 sequence: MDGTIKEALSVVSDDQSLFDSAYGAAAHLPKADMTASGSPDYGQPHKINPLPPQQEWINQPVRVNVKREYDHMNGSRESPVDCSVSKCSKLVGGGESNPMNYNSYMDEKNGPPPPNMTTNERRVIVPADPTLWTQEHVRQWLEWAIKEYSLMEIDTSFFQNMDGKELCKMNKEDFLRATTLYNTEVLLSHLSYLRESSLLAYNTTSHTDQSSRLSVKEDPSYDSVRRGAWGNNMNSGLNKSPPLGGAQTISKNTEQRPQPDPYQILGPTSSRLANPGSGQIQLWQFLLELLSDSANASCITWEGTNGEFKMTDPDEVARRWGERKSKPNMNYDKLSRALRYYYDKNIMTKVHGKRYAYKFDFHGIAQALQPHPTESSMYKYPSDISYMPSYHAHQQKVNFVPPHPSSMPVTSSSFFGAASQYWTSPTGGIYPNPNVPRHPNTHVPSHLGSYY
How it was run: (§1)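 Human transcription factors carrying a GST fusion were produced in yeast, bound to glutathione beads, tagged with DNA barcodes and pooled together with a tag-only sample. Each pool was held with 200 nmole of a random double-stranded 16-mer DNA library in Tris/NaCl/DTT/glycerol buffer for 30 min at room temperature, then washed, crosslinked in 0.1% formaldehyde, proximity-ligated with BsaI/T4 ligase (1 h, 37 °C), PCR-amplified and sequenced on an Illumina NextSeq500. Binding signal is the read frequency of each hexamer for a given factor divided by its frequency in the tag-only sample.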

ELK1 = biological target: T2, ELK1 (Homo sapiens, UniProt P19419 1-428); details: protein: recombinant; tags: N-terminal GST; dsDNA, one strand shown
T2 sequence: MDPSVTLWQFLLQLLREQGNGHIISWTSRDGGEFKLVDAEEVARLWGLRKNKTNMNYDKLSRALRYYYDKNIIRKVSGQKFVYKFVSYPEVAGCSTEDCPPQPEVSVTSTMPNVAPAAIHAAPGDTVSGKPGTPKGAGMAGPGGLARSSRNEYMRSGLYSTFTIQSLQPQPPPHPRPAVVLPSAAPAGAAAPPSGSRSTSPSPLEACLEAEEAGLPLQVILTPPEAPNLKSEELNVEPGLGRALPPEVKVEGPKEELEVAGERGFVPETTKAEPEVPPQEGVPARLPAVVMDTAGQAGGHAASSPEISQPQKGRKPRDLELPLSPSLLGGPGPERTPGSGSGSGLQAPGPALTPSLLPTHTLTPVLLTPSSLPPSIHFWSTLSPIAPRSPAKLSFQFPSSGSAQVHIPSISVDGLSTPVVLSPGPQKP
How it was run: as §1

GABPA = biological target: T3, GABPA (Homo sapiens, UniProt Q06546 1-454); details: protein: recombinant; tags: N-terminal GST; dsDNA, one strand shown
T3 sequence: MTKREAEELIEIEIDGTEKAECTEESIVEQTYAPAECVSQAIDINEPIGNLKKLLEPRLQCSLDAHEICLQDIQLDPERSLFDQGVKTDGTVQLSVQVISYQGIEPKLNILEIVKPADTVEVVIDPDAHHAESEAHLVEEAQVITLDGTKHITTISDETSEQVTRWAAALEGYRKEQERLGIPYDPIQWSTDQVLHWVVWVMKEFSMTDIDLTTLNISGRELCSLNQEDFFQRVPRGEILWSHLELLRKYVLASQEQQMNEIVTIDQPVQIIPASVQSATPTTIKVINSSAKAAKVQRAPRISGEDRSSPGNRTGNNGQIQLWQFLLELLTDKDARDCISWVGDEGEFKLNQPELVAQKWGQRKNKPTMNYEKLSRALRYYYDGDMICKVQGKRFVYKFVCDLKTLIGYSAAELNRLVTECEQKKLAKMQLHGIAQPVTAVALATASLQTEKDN
How it was run: as §1

ERG = biological target: T4, ERG (Homo sapiens, UniProt P11308 1-479); details: protein: recombinant; tags: N-terminal GST; dsDNA, one strand shown
T4 sequence: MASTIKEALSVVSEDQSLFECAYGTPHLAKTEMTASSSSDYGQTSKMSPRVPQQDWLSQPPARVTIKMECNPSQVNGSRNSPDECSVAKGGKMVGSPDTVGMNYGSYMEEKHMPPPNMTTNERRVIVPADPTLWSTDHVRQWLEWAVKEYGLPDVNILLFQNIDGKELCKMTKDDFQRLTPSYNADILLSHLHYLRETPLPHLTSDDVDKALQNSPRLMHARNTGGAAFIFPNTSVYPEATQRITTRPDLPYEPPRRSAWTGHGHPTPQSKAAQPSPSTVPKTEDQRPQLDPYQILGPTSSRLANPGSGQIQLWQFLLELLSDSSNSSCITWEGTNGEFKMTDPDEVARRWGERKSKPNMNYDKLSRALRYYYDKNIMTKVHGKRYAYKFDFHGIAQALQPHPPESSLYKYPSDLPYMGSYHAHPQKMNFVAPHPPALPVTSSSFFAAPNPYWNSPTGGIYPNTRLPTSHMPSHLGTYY
How it was run: as §1

ELF1 = ELF1 (Homo sapiens, UniProt P32519 1-619); details: protein: recombinant; tags: N-terminal GST; dsDNA, one strand shown
How it was run: as §1

EHF = biological target: T5, EHF (Homo sapiens, UniProt Q9NZC4 1-300); details: protein: recombinant; tags: N-terminal GST; dsDNA, one strand shown
T5 sequence: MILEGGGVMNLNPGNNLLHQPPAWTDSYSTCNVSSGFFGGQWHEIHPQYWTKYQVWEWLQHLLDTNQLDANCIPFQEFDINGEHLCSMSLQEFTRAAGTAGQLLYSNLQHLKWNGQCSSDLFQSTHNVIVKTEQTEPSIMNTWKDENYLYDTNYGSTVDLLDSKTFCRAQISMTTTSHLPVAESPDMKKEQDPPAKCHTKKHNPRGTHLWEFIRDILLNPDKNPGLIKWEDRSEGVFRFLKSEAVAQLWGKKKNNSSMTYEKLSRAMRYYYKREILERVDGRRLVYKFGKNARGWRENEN
How it was run: as §1

SPI1 = SPI1 (Homo sapiens, UniProt P17947 1-270); details: protein: recombinant; tags: N-terminal GST; dsDNA, one strand shown
How it was run: as §1

SPIB = SPIB (Homo sapiens, UniProt Q01892 1-262); details: protein: recombinant; tags: N-terminal GST; dsDNA, one strand shown
How it was run: as §1

ELK3 = biological target: T6, ELK3 (Homo sapiens, UniProt P41970 1-407); details: protein: recombinant; tags: N-terminal GST; dsDNA, one strand shown
T6 sequence: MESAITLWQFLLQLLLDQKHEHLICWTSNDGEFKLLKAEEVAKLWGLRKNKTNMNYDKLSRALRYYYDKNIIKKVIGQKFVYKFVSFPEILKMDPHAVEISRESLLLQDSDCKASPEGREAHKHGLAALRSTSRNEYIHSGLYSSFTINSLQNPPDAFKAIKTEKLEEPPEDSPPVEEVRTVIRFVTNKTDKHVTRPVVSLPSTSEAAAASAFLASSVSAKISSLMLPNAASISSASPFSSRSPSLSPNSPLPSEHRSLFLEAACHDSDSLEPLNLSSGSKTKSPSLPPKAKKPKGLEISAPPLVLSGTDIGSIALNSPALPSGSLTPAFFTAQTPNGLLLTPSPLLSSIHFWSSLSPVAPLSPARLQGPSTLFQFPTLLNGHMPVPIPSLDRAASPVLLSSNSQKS
How it was run: as §1

FEV = biological target: T7, FEV (Homo sapiens, UniProt Q99581 1-238); details: protein: recombinant; tags: N-terminal GST; dsDNA, one strand shown
T7 sequence: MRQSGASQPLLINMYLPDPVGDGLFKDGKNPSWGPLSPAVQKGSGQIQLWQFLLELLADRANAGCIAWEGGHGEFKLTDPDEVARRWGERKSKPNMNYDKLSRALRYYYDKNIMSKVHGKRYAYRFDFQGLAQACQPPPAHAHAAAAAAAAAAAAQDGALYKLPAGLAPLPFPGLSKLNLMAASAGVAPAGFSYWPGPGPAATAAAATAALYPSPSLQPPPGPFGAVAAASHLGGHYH
How it was run: as §1

ETV5 = ETV5 (Homo sapiens, UniProt P41161 1-510); details: protein: recombinant; tags: N-terminal GST; dsDNA, one strand shown
How it was run: as §1

HSF1 = HSF1 (Homo sapiens, UniProt Q00613 1-529); details: protein: recombinant; tags: N-terminal GST; chain copies: 3; dsDNA, one strand shown
How it was run: as §1

SPIC = biological target: T8, SPIC (Homo sapiens, UniProt Q8N5J4 1-248); details: protein: recombinant; tags: N-terminal GST; dsDNA, one strand shown
T8 sequence: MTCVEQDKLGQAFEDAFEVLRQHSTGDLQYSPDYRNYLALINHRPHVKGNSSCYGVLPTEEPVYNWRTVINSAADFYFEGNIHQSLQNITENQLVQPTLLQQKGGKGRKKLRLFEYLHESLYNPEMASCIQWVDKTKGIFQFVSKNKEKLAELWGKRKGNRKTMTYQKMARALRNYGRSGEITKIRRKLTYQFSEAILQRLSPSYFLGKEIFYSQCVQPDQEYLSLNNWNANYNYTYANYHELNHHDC
How it was run: as §1

ELF4 = ELF4 (Homo sapiens, UniProt Q99607 1-663); details: protein: recombinant; tags: N-terminal GST; dsDNA, one strand shown
How it was run: as §1

ELK4 = biological target: T9, ELK4 (Homo sapiens, UniProt P28324-2 1-405); details: protein: recombinant; tags: N-terminal GST; dsDNA, one strand shown
T9 sequence: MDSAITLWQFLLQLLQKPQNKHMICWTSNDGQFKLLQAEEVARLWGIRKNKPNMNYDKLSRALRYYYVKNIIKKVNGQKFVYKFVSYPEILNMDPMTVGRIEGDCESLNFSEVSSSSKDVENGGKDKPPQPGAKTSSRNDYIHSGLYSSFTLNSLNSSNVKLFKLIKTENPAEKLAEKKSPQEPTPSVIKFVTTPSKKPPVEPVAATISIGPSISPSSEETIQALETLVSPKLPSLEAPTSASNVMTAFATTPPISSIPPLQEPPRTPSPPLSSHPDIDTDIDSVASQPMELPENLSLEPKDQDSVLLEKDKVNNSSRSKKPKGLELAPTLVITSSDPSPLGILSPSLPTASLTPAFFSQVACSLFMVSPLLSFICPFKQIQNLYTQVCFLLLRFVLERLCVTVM
How it was run: as §1

ETV2 = biological target: T10, ETV2 (Homo sapiens, UniProt O00321 1-342); details: protein: recombinant; tags: N-terminal GST; dsDNA, one strand shown
T10 sequence: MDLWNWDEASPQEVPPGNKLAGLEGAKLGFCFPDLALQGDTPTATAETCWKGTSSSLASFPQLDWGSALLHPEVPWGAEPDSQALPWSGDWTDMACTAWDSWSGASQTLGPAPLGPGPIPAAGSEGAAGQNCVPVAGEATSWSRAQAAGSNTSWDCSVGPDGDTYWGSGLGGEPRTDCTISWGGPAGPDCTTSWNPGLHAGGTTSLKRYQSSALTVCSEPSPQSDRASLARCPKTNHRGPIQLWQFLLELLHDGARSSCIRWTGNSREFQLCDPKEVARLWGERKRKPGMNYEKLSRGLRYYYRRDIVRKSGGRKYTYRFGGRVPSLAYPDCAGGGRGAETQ
How it was run: as §1

ELF3 = biological target: T11, ELF3 (Homo sapiens, UniProt P78545 1-371); details: protein: recombinant; tags: N-terminal GST; dsDNA, one strand shown
T11 sequence: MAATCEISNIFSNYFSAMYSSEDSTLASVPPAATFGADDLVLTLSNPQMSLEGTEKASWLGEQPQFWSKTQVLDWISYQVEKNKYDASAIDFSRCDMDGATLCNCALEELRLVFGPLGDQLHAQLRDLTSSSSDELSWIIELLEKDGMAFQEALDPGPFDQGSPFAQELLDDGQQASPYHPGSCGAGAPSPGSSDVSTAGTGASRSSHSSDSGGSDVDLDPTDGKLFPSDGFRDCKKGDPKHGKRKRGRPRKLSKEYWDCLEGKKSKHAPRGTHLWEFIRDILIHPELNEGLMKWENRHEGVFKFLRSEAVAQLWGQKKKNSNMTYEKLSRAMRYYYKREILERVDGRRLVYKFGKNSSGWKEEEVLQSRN
How it was run: as §1

ETV1 = ETV1 (Homo sapiens, UniProt P50549 1-477); details: protein: recombinant; tags: N-terminal GST; dsDNA, one strand shown
How it was run: as §1

Chain of ELF1 (P32519 whole entry): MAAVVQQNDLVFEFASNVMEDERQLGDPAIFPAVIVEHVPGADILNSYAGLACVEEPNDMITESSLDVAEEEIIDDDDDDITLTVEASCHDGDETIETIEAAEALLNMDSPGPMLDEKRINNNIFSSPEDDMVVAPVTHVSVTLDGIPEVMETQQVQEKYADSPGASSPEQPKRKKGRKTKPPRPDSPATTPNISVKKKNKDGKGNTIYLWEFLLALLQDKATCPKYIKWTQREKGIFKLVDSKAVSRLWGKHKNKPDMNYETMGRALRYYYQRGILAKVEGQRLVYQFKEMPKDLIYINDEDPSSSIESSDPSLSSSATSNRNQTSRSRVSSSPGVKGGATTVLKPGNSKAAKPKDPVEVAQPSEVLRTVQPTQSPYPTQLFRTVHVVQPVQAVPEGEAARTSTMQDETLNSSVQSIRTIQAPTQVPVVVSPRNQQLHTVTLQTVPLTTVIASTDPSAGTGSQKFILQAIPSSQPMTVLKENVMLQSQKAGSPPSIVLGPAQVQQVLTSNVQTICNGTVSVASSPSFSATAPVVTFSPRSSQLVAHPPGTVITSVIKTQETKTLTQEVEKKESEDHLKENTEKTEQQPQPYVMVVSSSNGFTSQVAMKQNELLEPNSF
Chain of ELF4 (Q99607 whole entry): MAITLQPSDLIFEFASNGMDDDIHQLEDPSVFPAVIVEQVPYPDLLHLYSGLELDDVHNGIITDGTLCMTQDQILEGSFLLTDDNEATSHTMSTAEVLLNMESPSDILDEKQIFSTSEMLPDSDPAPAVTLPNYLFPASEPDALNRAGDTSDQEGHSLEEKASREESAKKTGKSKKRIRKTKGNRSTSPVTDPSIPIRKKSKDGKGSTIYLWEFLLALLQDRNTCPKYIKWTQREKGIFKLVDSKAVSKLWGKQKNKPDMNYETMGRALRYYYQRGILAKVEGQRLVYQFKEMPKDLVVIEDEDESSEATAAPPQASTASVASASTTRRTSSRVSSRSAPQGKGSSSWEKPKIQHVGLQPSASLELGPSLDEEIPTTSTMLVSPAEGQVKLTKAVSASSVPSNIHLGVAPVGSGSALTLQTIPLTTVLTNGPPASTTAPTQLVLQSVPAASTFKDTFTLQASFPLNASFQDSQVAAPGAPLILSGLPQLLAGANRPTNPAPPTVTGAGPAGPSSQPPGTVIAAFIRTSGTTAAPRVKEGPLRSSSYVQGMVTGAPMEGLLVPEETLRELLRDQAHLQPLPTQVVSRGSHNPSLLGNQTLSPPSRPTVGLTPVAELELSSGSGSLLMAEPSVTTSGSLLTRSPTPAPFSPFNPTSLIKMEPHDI
Chain of ETV5 (P41161 whole entry): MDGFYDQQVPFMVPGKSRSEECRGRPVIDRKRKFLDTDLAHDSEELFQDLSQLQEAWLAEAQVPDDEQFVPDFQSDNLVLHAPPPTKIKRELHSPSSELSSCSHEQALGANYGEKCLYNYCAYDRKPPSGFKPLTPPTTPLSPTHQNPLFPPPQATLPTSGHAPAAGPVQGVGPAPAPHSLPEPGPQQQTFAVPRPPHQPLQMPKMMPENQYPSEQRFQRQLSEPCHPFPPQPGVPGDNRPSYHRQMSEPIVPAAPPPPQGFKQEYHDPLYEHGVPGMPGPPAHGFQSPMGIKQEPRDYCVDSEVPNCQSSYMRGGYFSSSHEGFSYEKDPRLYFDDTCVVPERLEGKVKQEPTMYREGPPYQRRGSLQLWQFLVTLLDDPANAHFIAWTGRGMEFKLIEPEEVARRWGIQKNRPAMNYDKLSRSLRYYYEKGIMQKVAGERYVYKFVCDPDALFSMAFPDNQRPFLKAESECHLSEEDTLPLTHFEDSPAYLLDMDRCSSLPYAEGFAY
Chain of ETV1 (P50549 whole entry): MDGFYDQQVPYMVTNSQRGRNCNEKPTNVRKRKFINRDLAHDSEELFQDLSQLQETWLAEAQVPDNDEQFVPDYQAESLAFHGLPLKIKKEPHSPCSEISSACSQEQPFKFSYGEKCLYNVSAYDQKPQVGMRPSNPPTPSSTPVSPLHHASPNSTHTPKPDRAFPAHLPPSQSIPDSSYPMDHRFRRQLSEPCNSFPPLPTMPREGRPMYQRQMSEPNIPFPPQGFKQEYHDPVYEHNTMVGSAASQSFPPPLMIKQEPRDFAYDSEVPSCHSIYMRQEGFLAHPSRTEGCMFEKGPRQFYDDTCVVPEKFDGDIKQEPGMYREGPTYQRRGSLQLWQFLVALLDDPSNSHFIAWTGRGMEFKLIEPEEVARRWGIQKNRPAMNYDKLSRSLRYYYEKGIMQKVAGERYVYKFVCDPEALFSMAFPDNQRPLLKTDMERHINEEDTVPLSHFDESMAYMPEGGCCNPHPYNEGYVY
Chain of HSF1 (Q00613 whole entry): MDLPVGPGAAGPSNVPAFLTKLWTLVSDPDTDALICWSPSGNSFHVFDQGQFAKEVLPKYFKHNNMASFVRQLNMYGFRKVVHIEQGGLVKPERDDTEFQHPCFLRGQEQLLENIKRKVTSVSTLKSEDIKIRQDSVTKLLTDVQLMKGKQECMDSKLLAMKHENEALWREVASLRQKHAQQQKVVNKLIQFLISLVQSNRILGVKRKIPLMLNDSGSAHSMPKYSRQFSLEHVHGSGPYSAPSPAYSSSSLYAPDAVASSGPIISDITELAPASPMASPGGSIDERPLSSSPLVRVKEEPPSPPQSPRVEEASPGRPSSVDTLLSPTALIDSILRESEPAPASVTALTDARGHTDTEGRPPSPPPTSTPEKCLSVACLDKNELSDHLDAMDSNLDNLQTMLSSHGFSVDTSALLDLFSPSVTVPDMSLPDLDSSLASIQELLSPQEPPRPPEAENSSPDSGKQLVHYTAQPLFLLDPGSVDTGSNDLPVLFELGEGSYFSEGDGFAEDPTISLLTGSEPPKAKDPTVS
Chain of SPIB (Q01892 whole entry): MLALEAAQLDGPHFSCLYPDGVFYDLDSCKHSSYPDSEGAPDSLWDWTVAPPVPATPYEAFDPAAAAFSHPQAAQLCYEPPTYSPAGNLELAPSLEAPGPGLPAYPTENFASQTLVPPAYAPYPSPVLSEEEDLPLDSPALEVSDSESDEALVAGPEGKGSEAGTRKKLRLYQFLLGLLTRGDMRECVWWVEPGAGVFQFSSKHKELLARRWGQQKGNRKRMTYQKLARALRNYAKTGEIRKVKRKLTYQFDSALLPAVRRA

TTCCGT
binding signal (FLI1): 1.79 fold enrichment (6-mer frequency, TF over GST control)
binding signal (ELK1): 2.11 fold enrichment (6-mer frequency, TF over GST control)
binding signal (GABPA): 1.76 fold enrichment (6-mer frequency, TF over GST control)
binding signal (ERG): 2.13 fold enrichment (6-mer frequency, TF over GST control)
binding signal (ELF1): 1.74 fold enrichment (6-mer frequency, TF over GST control)
binding signal (EHF): 2 fold enrichment (6-mer frequency, TF over GST control)
binding signal (SPI1): 2.14 fold enrichment (6-mer frequency, TF over GST control)
binding signal (SPIB): 2.07 fold enrichment (6-mer frequency, TF over GST control)
binding signal (ELK3): 1.86 fold enrichment (6-mer frequency, TF over GST control)
binding signal (FEV): 1.86 fold enrichment (6-mer frequency, TF over GST control)
binding signal (ETV5): 1.99 fold enrichment (6-mer frequency, TF over GST control)
binding signal (HSF1): 1.02 fold enrichment (6-mer frequency, TF over GST control)
binding signal (SPIC): 2.02 fold enrichment (6-mer frequency, TF over GST control)
binding signal (ELF4): 1.67 fold enrichment (6-mer frequency, TF over GST control)
binding signal (ELK4): 1.89 fold enrichment (6-mer frequency, TF over GST control)
binding signal (ETV2): 1.88 fold enrichment (6-mer frequency, TF over GST control)
binding signal (ELF3): 1.74 fold enrichment (6-mer frequency, TF over GST control)
binding signal (ETV1): 1.82 fold enrichment (6-mer frequency, TF over GST control)
